Fam108B counter: mouse Fam108B serine hydrolase inhibitors, primary screen, counter-screen for RBBP9 inhibitor project, biochemical, fluorescence polarization | recombinant Fam108B, FP-Rh probe fluorescence polarization | inhibition, % at 9.51 µM | 300,000 compounds, 0.33% hits | AID 1947, 2009;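 active = inhibition above the screen mean inhibition plus 3 SD, computed separately per campaign, cut at about 18% in these data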;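 note: inhibitors lower polarization as less probe binds the enzyme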
PAD4 FP inh: human PAD4 inhibitors, primary screen, biochemical, fluorescence polarization, 1536-well format | inhibition, % at 6.36 µM | recombinant PAD4, RCA probe fluorescence polarization | 330,000 compounds, 0.41% hits;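 active = percent inhibition above a cutoff equal to the mean of all tested compounds plus 3 SD, cut at about 15% in these data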;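 note: 0% = PAD4 with RCA probe and DMSO and 100% = probe without PAD4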
GSTO1 inh: inhibitors of recombinant GSTO1, primary screen, counter-screen for RBBP9 inhibitor project, biochemical, fluorescence polarization; Glutathione S-transferase omega-1 (Homo sapiens), P78417; activity-based probe fluorescence polarization; inhibition, % at 5.96 µM; 300,000 compounds, 1.1% hits;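 active = inhibition above the campaign mean inhibition plus 3 SD, cut at about 35% in these data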;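 note: 0% = GSTO1-1 with DMSO and 100% = wells lacking GSTO1-1 enzyme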
LYPLA1 counter: LYPLA1 inhibitors, primary screen, counter-screen for PME1 inhibitor project, biochemical, fluorescence polarization, FP-Rh probe ABPP | recombinant LYPLA1 | inhibition, % at 5.9 µM | 320,000 compounds, 0.16% hits;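 active = inhibition above the mean of all tested compounds plus 3 SD, set per campaign, cut at about 14% in these data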;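 note: inhibitors block serine hydrolase probe labeling of LYPLA1 so polarization falls; 0% = enzyme with DMSO and 100% = wells lacking LYPLA1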
PME-1 primary: PME-1 inhibitors via competitive probe labeling, primary screen, biochemical, fluorescence polarization, FP-Rh probe, HTS | recombinant PME-1 | Protein phosphatase methylesterase 1 (Homo sapiens), Q9Y570 | inhibition, % at 5.9 µM | 320,000 compounds, 0.53% hits;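 active = inhibition above the campaign mean of all compounds plus 3 SD, cut at about 26% in these data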;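 note: competitive labeling of PME-1 active site by serine hydrolase directed probe; 0% = PME-1 with DMSO and 100% = wells lacking PME-1 enzyme; inhibitors block probe labeling so polarization falls and inhibition rises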
Target sequence (Q9Y570 whole entry, looked up): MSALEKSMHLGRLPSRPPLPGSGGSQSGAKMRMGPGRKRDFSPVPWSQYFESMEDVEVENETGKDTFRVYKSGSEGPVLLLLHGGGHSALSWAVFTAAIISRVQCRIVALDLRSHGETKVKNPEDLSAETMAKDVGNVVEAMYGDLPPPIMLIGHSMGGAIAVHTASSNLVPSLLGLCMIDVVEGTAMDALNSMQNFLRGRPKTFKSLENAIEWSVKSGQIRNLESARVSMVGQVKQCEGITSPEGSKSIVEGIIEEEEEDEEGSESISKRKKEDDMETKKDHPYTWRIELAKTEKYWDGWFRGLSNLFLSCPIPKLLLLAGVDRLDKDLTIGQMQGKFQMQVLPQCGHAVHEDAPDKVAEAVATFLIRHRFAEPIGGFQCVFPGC
LYPLA2 counter: LYPLA2 inhibitors, primary screen, counter-screen for PME1 inhibitor project, biochemical, fluorescence polarization, FP-Rh probe ABPP | Acyl-protein thioesterase 2 (Homo sapiens), O95372 | recombinant LYPLA2 | inhibition, % at 5.9 µM | 320,000 compounds, 0.38% hits;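 active = inhibition above the screen-wide mean plus 3 SD, limit set per campaign, cut at about 26% in these data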;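 note: 0% = LYPLA2 with DMSO and 100% = wells lacking LYPLA2 enzyme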
Target sequence (O95372 whole entry, looked up): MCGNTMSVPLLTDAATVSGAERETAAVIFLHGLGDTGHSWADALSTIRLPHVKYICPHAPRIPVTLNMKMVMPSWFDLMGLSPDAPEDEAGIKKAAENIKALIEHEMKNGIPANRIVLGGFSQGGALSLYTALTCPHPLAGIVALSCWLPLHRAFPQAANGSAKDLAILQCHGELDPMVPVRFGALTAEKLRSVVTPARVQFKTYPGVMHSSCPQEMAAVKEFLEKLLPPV
Numbers without * were called inactive; / = no result given. Rows were chosen to be rich in hits. Some 1.8% of all compounds tested hit in one or more screens of this group.

SMILES | Fam108B counter | PAD4 FP inh | GSTO1 inh | LYPLA1 counter | PME-1 primary | LYPLA2 counter
O=C(CCN1CCN(c2ccccc2)CC1)c1ccc(Cl)cc1 | 0 | 0 | -6 | 5 | 2 | 23
Cc1cccc(C2Nc3cccc4cccc(c34)N2)c1 | 13 | -1 | 37* | -4 | 11 | -5
COC(=O)CCCC1=CC2=CC(=O)C(C)(OC(=O)c3ccc(Cl)nc3)C(=O)C2=CO1 (stereo not given) | 8 | 5 | 35* | 1 | 8 | 4
CCn1c(=O)c2cc(C(=O)NCCOC)sc2c2ccccc21 | 0 | 4 | -4 | 1 | -3 | 2
O=[N+]([O-])c1cccc(C2Nc3cccc4cccc(c34)N2)c1 | 21* | 0 | 27 | -5 | 21 | 2
CN(C)S(=O)(=O)c1cccc(-n2sc3ccccc3c2=O)c1 | -1 | 27* | -7 | 3 | 0 | 0
S=c1[nH]nc(COc2ccc(Cl)cc2)n1-c1ccccc1 | -2 | 1 | -2 | -5 | -1 | 1
Cc1ccc(NC(=S)NNC(=S)Nc2cccc(C(F)(F)F)c2)cc1 | 12 | 1 | 38* | -12 | 25 | 2
O=C(Nc1ccc([N+](=O)[O-])cc1Cl)c1cc(Cl)ccc1O | 5 | -3 | 1 | 0 | 9 | 5
Cc1cc(/C=C2/C(=O)N(C)C(=S)N2C)c(C)n1C1CC1 | -6 | -2 | 1 | 0 | -22 | 1
O=C(CCn1ccc2cc(S(=O)(=O)N3CCCC3)ccc21)NCc1ccccc1 | -3 | 3 | 4 | -2 | 13 | 4
Cc1ccc(C(=O)N/C(=C\c2ccc(-c3ccccc3[N+](=O)[O-])o2)C(=O)NCCCN2CCOCC2)cc1 | 3 | -11 | 36* | 4 | 12 | 5
O=C1Nc2ccc(C(F)(F)F)cc2N2CCCC12 (stereo not given) | -4 | -8 | 38* | -6 | -4 | -10
Cc1cc(C)nc(Nc2cccc(C(F)(F)F)c2)n1 | -3 | -1 | 36* | -1 | 3 | 5
CCN(CC)C1=NC=CC(c2ccccc2)=CC1C (stereo not given) | -3 | -3 | -4 | 2 | 6 | -6
Oc1ccc(/C=C/c2ccc3cccc(O)c3n2)cc1Br | 8 | -5 | 5 | -4 | 31* | -4
CNc1nc(Cl)c(SC)c(NCc2ccc(F)cc2)n1 | 0 | 1 | 1 | 0 | 6 | 3
O=C(OCc1cccc(Cl)c1)c1cc(S(=O)(=O)N2CCCCC2)ccc1N1CCOCC1 | 1 | -4 | -1 | -2 | 9 | -6
COc1ccc2oc(C(=O)OCC(=O)N3CCN(S(=O)(=O)c4ccc(C)cc4)CC3)c(C)c2c1 | -3 | -7 | 0 | -3 | 31* | -10
CCCNC(=O)COC(=O)c1ccccc1C(=O)c1ccc(Cl)c([N+](=O)[O-])c1 | -1 | 2 | 11 | 4 | 8 | 7
COc1cccc(C(=O)NN2C(=S)N(c3ccccc3)C(=O)C2CC(N)=O)c1 (stereo not given) | -3 | 0 | -1 | -2 | -4 | 0
CC(C)C(=O)Nc1ccc(N2CCN(C(=O)c3cccs3)CC2)cc1 | 7 | -2 | 5 | -3 | -3 | 14
CN(C)c1ccc(NC(=O)Nc2cccc(Cl)c2)cc1 | 5 | -4 | 9 | -4 | 32* | 3
Cc1ccc(C)c(S(=O)(=O)N2CCN(C(=O)CCNC(=O)c3ccc(Br)cc3)CC2)c1 | 0 | 3 | 2 | 2 | 8 | 4
O=C1CC(CSc2ccc(Cl)cc2)=NN1 | 1 | 4 | 37* | 0 | 4 | 1
SMILES | Fam108B counter | PAD4 FP inh | GSTO1 inh | LYPLA1 counter | PME-1 primary | LYPLA2 counter
Cn1ccnc1SCC(=O)Nc1ccc2c(c1)OCO2 | 1 | -1 | 7 | -1 | -5 | -3
COc1cccc2nc3cc(C)c(C)cc3nc12 | 9 | -13 | 48* | 0 | 8 | -2
COc1ccc(-n2c(C)cc(C(=O)CN3C(=O)c4ccccc4C3=O)c2C)cc1 | 0 | 5 | -7 | -5 | -1 | 15
CCN1C(=O)c2ccccc2S(=O)c2ccc(C(=O)NCCN(CC(C)C)CC(C)C)cc21 (stereo not given) | -2 | -5 | -2 | 4 | 0 | 7
COc1ccc(N=Nc2nc(-c3ccccc3)c(-c3ccccc3)[nH]2)cc1 | 10 | -3 | -19 | -4 | 28* | -5
Cn1c(=O)c2c(ncn2CC(=O)OCC(=O)c2ccc(F)c(F)c2)n(C)c1=O | -5 | -2 | -1 | 4 | 3 | 5
CN(C)C(=O)CCc1ccc2c3c([nH]c2c1)[C@]1(CCC2CCCC2)[C@@H](C(=O)N2CCOCC2)C[C@H](CC(=O)NCCN2CCOCC2)C(=O)N1CC3 | / | -1 | / | / | / | /
CCN(C(=O)CCS(=O)(=O)c1cccc2nonc12)c1ccc(C)c(C)c1 | -1 | -2 | 6 | -10 | 3 | -3
COc1cc(S(=O)(=O)NCc2ccccc2)ccc1F | 0 | -4 | -6 | 1 | -1 | -2
Cc1cc(C(=O)CSc2nc(N)cc(=O)[nH]2)c(C)n1CCc1ccc(F)cc1 | -5 | 32* | -1 | -8 | 0 | -6
CN1CCN(C2=C(NS(=O)(=O)c3cccs3)C(=O)c3ccccc3C2=O)CC1 | 0 | -14 | 17 | -1 | 2 | 3
Cc1ccc(S(=O)(=O)Nc2cc(C(C(=O)OC(C)C)C(=O)C(F)(F)F)c(O)c3ccccc23)c(C)c1 (stereo not given) | 5 | 8 | 44* | -7 | 11 | -15
COc1ccc2c(c1)[nH]c1c(N3CCN(Cc4ccc5c(c4)OCO5)CC3)ncnc12 | 10 | 0 | -10 | -6 | 26* | 2
C=CCOc1ccc(C(c2c(C(=O)O)[nH]c3ccccc23)c2c(C(=O)O)[nH]c3ccccc23)cc1 | 7 | -1 | 20 | 2 | -3 | 8
Cc1ccc2[nH]c3c(=O)n(CC(=O)NCc4ccco4)ncc3c2c1 | -13 | -1 | 36* | -11 | -18 | -14
CCOc1ccc(NC(=S)NNc2ccnc3cc(Cl)ccc23)cc1 | 5 | 2 | 15 | -6 | 38* | -1
CC1=CC(C)(C)Nc2ccc(OC(=O)CN3C(=O)c4ccccc4C3=O)cc21 | 0 | -5 | 56* | -1 | 6 | -4
O=C(Nc1ccc(O)cc1)C1CC=CCC1 (stereo not given) | 9 | 5 | 37* | 7 | 14 | 18
COc1cc(/C=N/NC(=O)C(Cc2c[nH]c3ccccc23)NC(=O)OCc2ccccc2)cc([N+](=O)[O-])c1O (stereo not given) | 13 | 3 | 26 | -4 | 29* | 0
COC/C=C/C1=CC2=CC(=O)C(C)(OC(=O)c3cnc4ccccc4n3)C(=O)C2=CN1CCc1ccccn1 (stereo not given) | 7 | 34* | -12 | 5 | 2 | -5
COc1cc(C(=O)Nc2c(C(=O)O)[nH]c3ccc(Br)cc23)cc(OC)c1OC | 9 | -1 | 2 | 12 | 31* | 0
CC1Oc2ccccc2C=C1/C=N/Nc1ccc(C(=O)O)cc1 (stereo not given) | 0 | -2 | 9 | 7 | 34* | 3

Assay outcomes (PubChem BioAssay)
